Results filed as inconclusive are left out. A call without a number means that no potency is given here. Unmarked numbers belong to inactive results. The source made the active and inactive calls. The call rests on the fitted dose curve; in most records, active means well fitted inhibition curve with a large enough effect; inconclusive means small, poorly fitted or top-dose-only effect; inactive means flat fitted curve, though single readings scatter.
How the values were obtained:
[1] = target: Calcium and integrin-binding protein 1 (Homo sapiens) (UniProt Q99828); assay: Primary qHTS for Identification of Calcium Integrin Binding Protein 1 (CIB1) Competitor (AID 1508620);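 further: GST tagged CIB1 binding a fluorescein labelled alphaIIb integrin peptide tracer; top concentration of the series differs between compounds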
Method in brief: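 Fluorescence polarization competition: GST-tagged CIB1 (1 uM final) preincubated with compound 15 min at room temperature, then FITC-labelled alphaIIb peptide (100 nM final) added. After 15 min at room temperature, polarization read at Ex 480/Em 540.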

[2] = Primary qHTS for inhibitors of nuclear receptor binding SET domain protein 2 (NSD2) in an isogenic RCH-ACV NSD2 p.E1099K mutant (9B) (AID 1645876); further: nearly all actives have a fitted effect of over 70% in size; further: potency means the concentration at half of the fitted maximal effect

Calcium and integrin-binding protein 1 (Homo sapiens), sequence (Q99828 whole entry, looked up): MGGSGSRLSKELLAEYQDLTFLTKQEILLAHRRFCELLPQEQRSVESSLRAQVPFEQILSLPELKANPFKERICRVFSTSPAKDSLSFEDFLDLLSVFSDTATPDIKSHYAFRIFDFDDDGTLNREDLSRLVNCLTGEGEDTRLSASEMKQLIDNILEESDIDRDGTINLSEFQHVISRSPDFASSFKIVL

What does the source list for `CCC(O)(C(=O)OCc1ccccc1NC(=O)CCC(=O)O)C(C)O` (centres undefined)?
Potency [1]: inactive; Potency [2]: inactive

With `COc1c2ccoc2cc2oc(CO[C@@H]3O[C@H](CO)[C@@H](O)[C@H](O)[C@H]3O)cc(=O)c12` as the compound, how does the Potency [1] read?
The Potency was “inactive”.

What about the Potency [2] of the same compound?
Its Potency is “inactive”.

What does the source list for `C[C@@H]1CC[C@@]2(OC1)O[C@H]1C[C@H]3[C@@H]4CC=C5C[C@@H](O)CC[C@]5(C)[C@H]4CC[C@]3(C)[C@H]1[C@@H]2C`?
Potency [1]: inactive; Potency [2]: inactive

With `C/C=C/c1ccc(O[C@@H]2O[C@H](CO)[C@@H](O)[C@H](O)[C@H]2O)c(OC)c1` as the compound, how does the Potency [1] read?
Its Potency is “inactive”.

And the Potency [2]?
Its Potency is “inactive”.

Which results are given for `C/C(=C\CCC(C)CCO)C(=O)O[C@@H]1[C@@H](O)[C@H](OC2OC=C(C(=O)O)C3CCC(C)(O)C23)O[C@H](CO)[C@H]1O` (some centres undefined)?
Potency [1]: inactive; Potency [2]: inactive

Which Potency [1] does the source give for `COC(=O)/C=C/C12COC(C)(C)C1C(O)C(OC(C)=O)C1(C)C2CCC2(C)C(c3ccoc3)OC(=O)C3OC321` (centres undefined) here?
Its Potency is “inactive”.

What about the Potency [2] of the same compound?
The Potency was “inactive”.

Which Potency [1] does the source give for `Cc1[nH]nc(C(F)(F)F)c1Cc1sc2c(c1C(=O)N1C[C@](C)(O)CO1)c(=O)n(C)c(=O)n2C(C)C` here?
Its Potency is “inactive”.

And the Potency [2]?
The Potency was “inactive”.

With `COC(=O)C1=COC(O[C@@H]2O[C@H](CO)[C@@H](O)[C@H](O)[C@H]2O)[C@H]2[C@@H]1[C@H](OC(=O)CCc1ccc(O)cc1)C[C@]2(C)O` (some centres undefined) as the compound, how does the Potency [1] read?
The Potency was “inactive”.

What about the Potency [2] of the same compound?
Its Potency is “inactive”.

What does the source list for `CC(O)/C=C/C1(O)C2(C)COC1(C)CC(O)C2` (centres undefined)?
Potency [1]: inactive; Potency [2]: inactive

With `COC(=O)c1ccc(OC(CO)C(O)c2ccc(O)c(OC)c2)c(OC)c1` (centres undefined) as the compound, how does the Potency [1] read?
The Potency was “inactive”.

What about the Potency [2] of the same compound?
The Potency was “inactive”.

Which activity change, negative = inhibition [1] does the source give for `CC(C)=CCC/C(C)=C/CC/C(C)=C/COC1OC(COC2OCC(OC3OCC(O)C(O)C3O)C(O)C2O)C(O)C(OC2OC(C)C(OC3OC(C)C(OC4OCC(OC5OC(C)C(O)C(O)C5O)C(O)C4O)C(O)C3O)C(O)C2O)C1O` (centres undefined) here?
Its activity change, negative = inhibition is 4.51% [at 12.4 µM].

And the outcome [2]?
The outcome was “inactive [at 9.23 µM]”.

Which Potency [1] does the source give for `C=C1C[C@]23C[C@H]1[C@@H](O)C[C@H]2[C@@]12C=C[C@H](O)[C@@](C)(C(=O)O1)[C@H]2[C@@H]3C(=O)O` here?
The Potency was “inactive”.

And the Potency [2]?
Its Potency is “inactive”.

What does the source list for `C=C[C@@]12COC(=O)C(=C)C1[C@@H](O)[C@H](C(=C)C(=O)OC)[C@@H](OC(=O)C(=C)CO)C2` (some centres undefined)?
Potency [1]: inactive; Potency [2]: 8.93 µM (active)

With `CC(=O)OC1C(c2ccccc2)CCC(c2ccccc2)C1OC(C)=O` (centres undefined) as the compound, how does the Potency [1] read?
The Potency was “inactive”.

What about the Potency [2] of the same compound?
Its Potency is “inactive”.

Which results are given for `CC1(C)CC[C@]2(C(=O)O[C@@H]3O[C@H](CO)[C@@H](O)[C@H](O)[C@H]3O)CC[C@]3(C)C(=CCC4[C@@]5(C)C[C@@H](O)[C@H](O)[C@@](C)(CO)C5CC[C@]43C)C2[C@@H]1O` (some centres undefined)?
Potency [1]: inactive; Potency [2]: inactive

With `CC1(C)CCCC2(C)C=C(C(=O)O)C(O)CC12` (centres undefined) as the compound, how does the Potency [1] read?
The Potency was “inactive”.

What about the Potency [2] of the same compound?
The Potency was “inactive”.

Which results are given for `COc1cccc2cc3c(c(O[C@@H]4O[C@H](CO[C@@H]5O[C@H](CO)[C@@H](O)[C@H](O)[C@H]5O)[C@@H](O)[C@H](O)[C@H]4O)c12)C(C)OC3=O` (some centres undefined)?
Potency [1]: inactive; Potency [2]: inactive

Which results are given for `CN1c2ccccc2C(=O)N2CCC3c4ccccc4NC3C21` (centres undefined)?
Potency [1]: inactive; Potency [2]: 2.26 µM (active)

For `CC(C)=CCC[C@](C)(O[C@@H]1O[C@H](CO)[C@@H](O)[C@H](O)[C@H]1O)[C@H]1CC[C@]2(C)[C@@H]1[C@H](O)CC1[C@@]3(C)CC[C@H](O)C(C)(C)C3[C@@H](O[C@@H]3O[C@H](CO)[C@@H](O)[C@H](O)[C@H]3O[C@@H]3OC[C@@H](O)[C@H](O)[C@H]3O)C[C@]12C` (some centres undefined), which Potency [1] is on record?
The Potency was “inactive”.

And the activity change, negative = viability loss [2]?
Its activity change, negative = viability loss is -22.1% [at 9.23 µM].

Which Potency [1] does the source give for `CCC(C)C(=O)OC1CC(O)C23C4OCC5(C(O)CC2C1(C)C(O)O4)C3C(=O)CC1(C)C(c2ccoc2)CC2OC215` (centres undefined) here?
Its Potency is “inactive”.

And the Potency [2]?
Its Potency is 0.399 µM (active).

Which results are given for `C/C=C/C1=CC2=C(CO1)C(=O)C(C)(O)C(OC(=O)c1c(C)cc(OC)cc1O)C2` (centres undefined)?
Potency [1]: inactive; Potency [2]: 16 µM (active)

With `COC(=O)C[C@H]1C(C)(C)[C@H](OC(C)=O)C2CC3=C4CC(=O)O[C@@H](c5ccoc5)[C@]4(C)CCC3[C@@]1(C)C2=O` (some centres undefined) as the compound, how does the Potency [1] read?
Its Potency is “inactive”.

And the Potency [2]?
Its Potency is “inactive”.

Which results are given for `CC(O)CCC1C(CO[C@@H]2O[C@H](CO)[C@@H](O)[C@H](O)[C@H]2O)CC(O)CC1(C)C` (some centres undefined)?
Potency [1]: inactive; Potency [2]: inactive

With `COc1ccc(/C=C/C(=O)O[C@H]2[C@H](O[C@H]3[C@@H]4C=CO[C@@H](O[C@@H]5O[C@H](CO)[C@@H](O)[C@H](O)[C@H]5O)[C@@H]4[C@@]4(CO)O[C@@H]34)O[C@@H](C)[C@H](O)[C@H]2OC(C)=O)cc1` as the compound, how does the Potency [1] read?
Its Potency is “inactive”.

And the Potency [2]?
The Potency was “inactive”.

With `COc1ccc(/C=C\C(=O)O)c(O[C@@H]2O[C@H](CO)[C@@H](O)[C@H](O)[C@H]2O)c1` as the compound, how does the Potency [1] read?
The Potency was “inactive”.

And the Potency [2]?
The Potency was “inactive”.

With `OC[C@H]1O[C@@H](Oc2cc(O)c3c(c2)O[C@@H](c2ccc(O)cc2)[C@H](O)C3)[C@H](O)[C@@H](O)[C@@H]1O` as the compound, how does the Potency [1] read?
Its Potency is “inactive”.

And the Potency [2]?
The Potency was “inactive”.

With `CC1(C)CCC2(C(=O)OC3OC(CO)C(O)C(O)C3O)CCC3(C)C(=CCC4C5(C)CCC(OC6OC(C(=O)O)C(OC7OC(CO)C(O)C(O)C7O)C(OC7OC(CO)C(O)C(O)C7O)C6O)C(C)(C)C5CCC43C)C2C1` (centres undefined) as the compound, how does the Potency [1] read?
Its Potency is “inactive”.

What about the activity change, negative = viability loss [2] of the same compound?
The activity change, negative = viability loss was -4.92% [at 9.23 µM].
